Bioassay records from PubChem BioAssay.
HepG2 tox: qHTS for Inhibitors of TGF-b: Cytotox Counterscreen; HepG2 CAGA-GFP viability, ATP luminescence, 18 h; Potency, µM (highest dose often 46.1 µM), hits mostly cytotoxic; hit rate 0.76% among 410,000
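HepG2 CAGA-GFP cells (1000/well, DMEM with 1% FBS) received compound, then TGF-beta at 500 pg/mL final, and were incubated 18 hours at 37 degrees C. Viability was read by CellTiter-Glo luminescence. Media-only wells were set as complete cell-killing and DMSO as no toxicity.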
DT40 TDP1 no CPT: qHTS for Inhibitors of human tyrosyl-DNA phosphodiesterase 1 (TDP1): qHTS in cells in absence of CPT; DT40 Tdp1-/- hTDP1 cells, no CPT, ATP luminescence, 48 h; Potency, µM (highest dose often 46.2 µM), most hits filed as inhibitors; hit rate 15% among 420,000; also: nearly all actives have a fitted effect of over 55% in size
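Luminescent ATP content (CellTiter-Glo) served as the growth readout. Knockout chicken DT40 cells expressing human TDP1 were exposed to compounds without camptothecin for a minimum 48 hr at 37 °C.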
HT1080NT lethal: qHTS for induction of synthetic lethality in tumor cells producing 2HG: qHTS for the HT-1080-NT fibrosarcoma cell line | hit rate 1.6% among 360,000 | Potency, µM (highest dose often 46.1 µM), actives largely listed as cytotoxic | HT-1080-NT fibrosarcoma viability, CellTiter-Glo ATP luminescence, 48 h;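 also: NT is the 2HG producing partner of a matched IDH1 knockdown line; nearly all actives have a fitted effect of over 55% in size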
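Read-out is CellTiter-Glo luminescence after 10 minutes at room temperature, following 48 hours' compound treatment of HT-1080-NT cells (750 cells/well, RPMI, 5% FBS, 37 degrees C).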
DT40 TDP1 CPT: qHTS for Inhibitors of human tyrosyl-DNA phosphodiesterase 1 (TDP1): qHTS in cells in presence of CPT; hit rate 12% among 420,000; chicken DT40 Tdp1-/-;hTDP1 cells + 20 nM CPT, ATP luminescence, 48 h; Potency, µM (titrated, usually from 46.2 µM), usual class: inhibitors; also: nearly all actives have a fitted effect of over 55% in size
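Chicken DT40 Tdp1-/- cells complemented with human TDP1, 400 cells/well, exposed to compounds plus 20 nM camptothecin for at least 48 h at 37 C; viability read as ATP content by CellTiter-Glo luminescence.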
TGFb inhibitor: qHTS for Inhibitors of TGF-b; HepG2 CAGA-GFP TGF-b/SMAD3 reporter, GFP fluorescence, 18 h; TGF-beta stimulated, 500 pg/mL final; Potency, µM (highest dose often 46.1 µM), most hits filed as inhibitors; hit rate 1.2% among 410,000; AID 588855, 2011; also: nearly all actives have a fitted effect of over 65% in size
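Per well, imaged GFP fluorescence of HEPG2 CAGA-GFP cells gives the signal; cells get compound, then TGF-beta (500 pg/mL final), 18 h at 37 degrees C; %Activity versus -TGF-beta and +DMSO controls.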
HT1080 IDH1KD tx: qHTS for induction of synthetic lethality in tumor cells producing 2HG: qHTS for the HT-1080-IDH1KD cell line; HT-1080 IDH1 knockdown viability, ATP luminescence, 48 h; Potency, µM (doses to about 46.1 µM), actives largely listed as cytotoxic; hit rate 2% among 360,000; AID 686971, 2013
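Knockdown cells (IDH1KD HT-1080) received compounds 2 h after plating at 750 cells/well and were kept 48 h at 37 °C in 5% FBS RPMI. A CellTiter-Glo luminescence read gave % activity for curve fitting.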
A number is an active result; . = inactive; ? = inconclusive; / = no result shown; [ ] = dose if it differs, or a comment. Rows were chosen to be rich in hits. Some 17% of all compounds tested hit in one or more screens of this group. Calls follow the shape of the dose curve; as a rule, active = well fitted curve in the direction sought with a large enough effect; inconclusive = small, poorly fitted or top-dose-only effect, or another doubt; inactive = no such curve, though single readings can be large; an effect the other way counts as inactive or inconclusive.

SMILES	HepG2 tox	DT40 TDP1 no CPT	HT1080NT lethal	DT40 TDP1 CPT	TGFb inhibitor	HT1080 IDH1KD tx
COCC1CCN(C(=O)c2ccc3nc(Cc4cccc(Cl)c4)oc3c2)CC1	.	18µM	.	21µM	.	.
COc1ccc(C(C)=O)cc1CSc1nc2ccccc2c(=O)n1-c1cccc(C)c1	.	18.4µM	.	18.4µM	.	.
O=C(NCC(c1ccc2c(c1)OCO2)N1CCN(c2ccccc2F)CC1)c1ccccc1F (stereo not drawn)	.	14.6µM	/	11.6µM	10µM	/
COc1ccccc1NC1=C(N2CCCCC2)C(=O)c2ccccc2C1=O	16µM	1.8µM	4.6µM	2.1µM	?	?
C#CCOCCOCCOCCNc1nc(N2CCN(C(=O)[C@H](CCC(=O)O)n3cc(C(N)[C@H](C)CC)nn3)CC2)nc(N2CCN(C(=O)[C@H](CCC(=O)O)n3cc(C(N)[C@H](C)CC)nn3)CC2)n1 (stereo partly drawn)	.	?	.	.	.	.
Cc1ccccc1Nc1c(-c2c(F)cccc2Cl)nc2ccc(Br)cn12	.	?	/	?	.	/
O=C(NCc1ccncc1)Nc1ccc(Cc2ccc(NC(=O)NCc3ccncc3)cc2)cc1	.	10µM	.	?	?	.
CC(=O)N1CCCc2cc(S(=O)(=O)N(CCN(C)C)Cc3ccccc3)ccc21	.	.	/	.	.	/
CCN(CC(=O)Nc1ccc(NC(C)=O)cc1)C(=O)c1ccc2ccccc2c1	.	.	.	.	.	.
CCOC(=O)N1CCC(Nc2c(N3CCN(c4cc(Cl)ccc4C)CC3)c(=O)c2=O)CC1	.	?	.	?	?	.
Cc1cc(C)c(CSc2ncc(-c3ccc([N+](=O)[O-])cc3)[nH]2)c(C)c1	.	10µM	?	16µM	?	26µM
CCOc1ccc(S(=O)(=O)N2CCN(C(=O)c3cc(C4CC4)nn3-c3ccccc3)CC2)cc1	.	18µM	.	21µM	.	.
Nc1nc(-c2cc(O)ccc2[N+](=O)[O-])cc(-c2ccccc2)c1[N+](=O)[O-]	.	8.2µM	?	7.31µM	.	.
CN(C)S(=O)(=O)c1cccc(NC(=O)c2cccc(NS(=O)(=O)c3ccccc3)c2)c1	.	?	?	21µM	?	?
COc1ccccc1Oc1ccc(NC(=O)c2ccccc2C)cc1	.	23µM	.	?	.	.
CCCCNC(=O)C1(C)CCN1C(=O)c1cc(-c2cccs2)oc1C (stereo not drawn)	.	3.66µM	?	1.64µM	?	23.1µM
CC(C)c1c(C(=O)N/N=C/c2cccs2)nnn1-c1nonc1N	.	.	.	.	.	.
COc1cc(/C=C(/C#N)c2ccccc2F)ccc1OCc1ccccc1	.	18µM	.	16µM	.	.
Cc1cc(C(=O)N/N=C/c2ccc([N+](=O)[O-])s2)c2ccccc2n1	.	15µM	?	26µM	10µM	?
Cc1nnc(-c2ccc(Oc3ccc(Cl)cc3)c([N+](=O)[O-])c2)o1	.	23µM	.	?	.	.
CCOc1ccc(-c2cc(C(F)(F)F)c(C#N)c(SCC(=O)Nc3ccccc3)n2)cc1	.	?	/	?	.	/
CCN(CC)C(=O)CSc1nc(N)c(C#N)c(-c2cccs2)c1C#N	.	.	?	.	.	?
Cc1ccc(S(=O)(=O)N2CCCCC2)cc1	.	.	.	.	.	.
Cc1c(Cl)cccc1NC(=O)Cn1cccc1	.	.	.	.	.	.
Cc1cc(C)n2c(Nc3cccc(C(F)(F)F)c3)c(-c3ccsc3)nc2n1	.	16µM	/	16µM	?	/
SMILES	HepG2 tox	DT40 TDP1 no CPT	HT1080NT lethal	DT40 TDP1 CPT	TGFb inhibitor	HT1080 IDH1KD tx
CC(=O)Nc1ccc(OS(=O)(=O)c2cc(Cl)ccc2C)cc1	.	15µM	.	21µM	.	.
CCC1=C(OC(=O)N(CC)CC)N2C(=O)OC(=NCC3CC3)[C@]2(Cc2ccccc2)[C@H]2C1=CC[C@H]1C(=O)N(C)C(=O)[C@H]12	.	18µM	.	18µM	.	.
O=C(Nn1c(Cc2cccs2)nc2ccccc2c1=O)c1cccs1	.	?	.	?	.	.
COc1ccc(-c2ccc(SCC(=O)c3cccs3)nn2)cc1OC	.	16µM	.	?	.	.
CN1OC[C@@H]2CN(Cc3ccccc3)[C@H](c3cccc(N4CCOCC4)c3)C[C@@H]21	.	.	.	.	.	.
CN1CCN(C2CCN(c3cccc(Cl)c3)CC2)CC1CCO (stereo not drawn)	.	?	.	.	.	.
COc1ccc(Oc2ncc3nc(-c4ccc(F)cc4)c(=O)n(Cc4cccs4)c3n2)cc1	/	.	/	.	/	/
O=C(c1ccc(S(=O)(=O)N2CCCCC2)cc1)N(c1ccccn1)C1CCCCC1	.	?	.	23µM	.	.
CNNC(=S)NC1CC2CC1C1C=CCC21 (stereo not drawn)	.	.	.	.	.	.
O[C@@H]1CN(CC2CCCCC2)[C@@H](c2ccccc2)C[C@H]1n1cc(C2CC2)nn1	.	8.2µM	.	?	.	.
CCN(C(=O)CN(C)S(=O)(=O)c1ccc2c(c1)c(=O)n(C)c(=O)n2C)c1ccc(OC)cc1	.	23µM	/	.	.	/
CCCCC(=NCCc1c(C)[nH]c2ccc(OC)cc12)C1=C(O)CC(c2ccccc2)CC1=O (stereo not drawn)	.	4.1µM	?	4.1µM	?	2.3µM
O=S(=O)(c1cnc[nH]1)N1CCN(C(c2ccc(F)cc2)c2ccc(F)cc2)CC1	.	?	.	.	.	.
CON(C)C(=O)CCC1CCCN1C(=O)OC(C)(C)C (stereo not drawn)	.	.	.	.	.	.
COc1ccccc1S(=O)(=O)Nc1cccc(S(=O)(=O)N2CCCC2)c1	.	.	.	.	.	.
O=C(Nc1cccc(Cl)c1)OC1CCCCc2cccnc21 (stereo not drawn)	.	?	.	13µM	.	.
CC(C)(C)c1ccc(C(=O)C[n+]2ccccc2Cl)cc1	.	?	/	.	.	/
Cc1cc(C)c(OCC(=O)NCCCn2nc(C)cc2C)c(C)c1	.	?	.	?	.	.
COc1cc(-c2nc3cnccn3c2Nc2ccc3c(c2)OCCO3)ccc1O	.	?	.	?	.	.
CCN(CC(=O)N1CCOCC1)S(=O)(=O)c1ccc2ccccc2c1	.	.	.	.	.	.
